Compound activity: PubChem BioAssay, Broad Institute
Pf Dd2 growth: P. falciparum Dd2 growth inhibitors, primary screen, SYBR Green fluorescence, single dose replicates; 72 h; hits give low values; activity change, % at 10 µM; hit rate 2.3% among 94,000; AID 1159554, 2015; in the data active = activity change below about -80%; inconclusive = no clear call, values can overlap the other calls
T cruzi growth-1: T. cruzi intracellular proliferation inhibitors, primary screen, cell-based, beta-gal Tulahuen parasites, NIH3T3 host, luminescence. inhibition, % at 8.34 µM. AID 624255, 2012. T. cruzi beta-gal in NIH3T3, GalScreen luminescence, 90 h. hit rate 5.9% among 77,000;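 active = mean inhibition above about 93%, with at least 55% of replicates each passing it, limit read from the data, passing the limit was not always enough; inconclusive = only one of those two conditions holds; inactive = neither condition holds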
C diff growth: C. difficile growth inhibitors, primary screen, HTS; Clostridium difficile clinical isolate growth, OD600, 24 h; hits give low values; growth activity, negative = inhibition, % at 16 µg/mL (by protocol); hit rate 0.25% among 86,000; AID 1259249, 2017;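 active = mean growth activity at or below -80% and every replicate also at or below -80%; inconclusive = mean at or below -80% but some replicate above -80%; inactive = mean growth activity above -80%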;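 note: 0% = DMSO wells and -100% = levofloxacin 16 µg/mL wells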
T cruzi growth-2: T. cruzi intracellular proliferation inhibitors, confirmation, cell-based, NIH3T3 host, beta-gal parasite, luminescence, cherry-pick. hit rate 72% among 5,600. inhibition, % at 8.35 µM. AID 651739, 2012. T. cruzi beta-gal in NIH3T3, GalScreen luminescence, 90 h. shares compounds with T cruzi growth-1;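 active = mean replicate inhibition above about 95% and at least 55% of replicates individually reaching it, limit read from the data; inconclusive = only one of the two criteria is met; inactive = neither criterion is met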
T cruzi growth-3: inhibitors of intracellular T. cruzi replication, confirmation, NIH3T3 host cells, beta-gal parasites, cherry-pick, set 2. shares compounds with T cruzi growth-1. hit rate 21% among 5,600. inhibition, % at 2.09 µM. T. cruzi beta-gal in NIH3T3, GalScreen luminescence, 90 h;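 active = mean inhibition above about 95%, with at least 55% of replicates also reaching it, limit read from the data; inconclusive = meets just one of the two conditions; inactive = meets neither condition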;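 note: plate controls were neutral control median for no effect and positive control median for full effect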
3T3 cytotox: cytotoxicity in mouse NIH/3T3 fibroblasts, confirmation, cytotoxicity control for T. cruzi proliferation inhibitor project, cell-based, cherry-pick, single point; hit rate 14% among 5,600; AID 651742, 2012; NIH/3T3 viability, CellTiter-Glo ATP luminescence, 90 h; shares compounds with T cruzi growth-1; cytotoxicity (signal decrease), % at 8.35 µM;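 active = mean signal decrease across replicates above about 35% based on untreated-well scatter, with enough replicates individually passing, limit read from the data; inconclusive = no rule stated though some were filed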;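 note: 0% = median of neutral control wells and 100% = median of positive control wells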
NIH3T3 tox 2: NIH/3T3 fibroblast cytotoxicity, confirmation, cytotoxicity control, cell-based, cherry-pick, single point, set 2; shares compounds with T cruzi growth-1; NIH/3T3 viability, CellTiter-Glo ATP luminescence, 90 h; inhibition, % at 24.9 µM; hit rate 56% among 5,600;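 active = mean loss of cell viability signal at or above a set limit, and enough replicates individually reaching it; inconclusive = meets only the mean limit or only the replicate share; inactive = meets neither condition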;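 note: 0% = median of neutral control wells and 100% = median of positive control wells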
* = called active by the depositor; ? = inconclusive; . = not tested or not shown. Compounds with a hit are over-represented: about 6.7% of the library has one in this group of screens.

SMILES	Pf Dd2 growth	T cruzi growth-1	C diff growth	T cruzi growth-2	T cruzi growth-3	3T3 cytotox	NIH3T3 tox 2
C[C@H](CO)N1C[C@H](C)[C@@H](CN(C)Cc2ccncc2)OCc2ccccc2-c2ccccc2C1=O	13	?	0	69	13	-3	-8
C[C@H]1CCCCO[C@H](CN(C)S(=O)(=O)c2ccc(Cl)cc2)[C@@H](C)CN([C@@H](C)CO)C(=O)c2cc(NC(=O)NC3CCCCC3)ccc2O1	.	87	2	.	.	.	.
C[C@@H]1CN([C@H](C)CO)C(=O)Cc2cc(NS(=O)(=O)c3cccs3)ccc2O[C@H]1CN(C)Cc1ccc(C(=O)O)cc1	13	-32	8	.	.	.	.
C[C@H]1CCCCO[C@H](CN(C)CC2CC2)[C@@H](C)CN([C@@H](C)CO)C(=O)c2cc(NC(=O)C3CCCCC3)ccc2O1	-45	102*	-1	94	70	-25	-43
CCC(=O)N1CCC2(CC1)CN(Cc1cc(F)ccc1F)[C@H](CO)c1c2c2ccc(OC)cc2n1C	-60	.	60	.	.	.	.
CCC(=O)N1[C@@H](CO)[C@@H](c2ccccc2)C12CN(C(=O)Nc1cccc(OC)c1)C2	22	.	3	.	.	.	.
COc1ccc(S(=O)(=O)Nc2ccc3c(c2)C(=O)N([C@@H](C)CO)C[C@H](C)[C@@H](CN(C)C(=O)Nc2cccc4ccccc24)OCCCC[C@H](C)O3)cc1	-78	69	3	.	.	.	.
COc1ccc2c3c(n(C)c2c1)[C@H](CO)N(C)CC31CCN(C(=O)C2CCC2)CC1	56	.	.	.	.	.	.
C[C@H](CO)N1C[C@H](C)[C@H](CN(C)C(=O)Nc2ccc3c(c2)OCO3)OCCCC[C@H](C)Oc2ccc(NS(=O)(=O)c3ccc(Cl)cc3)cc2C1=O	-13	97*	-1	113*	57	-23	-26
CC(C)CC#Cc1ccc2c(c1)O[C@H](CN(C)C(=O)c1cnccn1)[C@H](C)CN([C@H](C)CO)S2(=O)=O	-7	.	2	.	.	.	.
CC=Cc1ccc2n(c1=O)C[C@@H]1[C@@H](CO)[C@H](C(=O)NCC3CC3)[C@H]2N1S(=O)(=O)c1cn(C)cn1 (mixture of isomers)	14	-23	-5	.	.	.	.
OC[C@H]1[C@@H](c2ccc(-c3ccccc3F)cc2)[C@H]2CN(Cc3cccnc3)CCCCN21	-8	54	-1	.	.	.	.
COC(=O)[C@H]1[C@H](CO)[C@H]2Cn3c(ccc(-c4ccccc4)c3=O)[C@H]2N1Cc1cccc(F)c1	-7	87	3	.	.	.	.
CCS(=O)(=O)N1CCCCN2[C@H](CO)[C@@H](c3ccc(C#Cc4ccccc4OC)cc3)[C@H]2C1	-8	122*	-2	101*	51	45*	85*
C[C@H](CO)N1C[C@H](C)[C@H](CN(C)Cc2ccccc2F)Oc2cc(C3=CCCC3)ccc2S1(=O)=O	-75	76	-2	.	.	.	.
C[C@H](CO)N1C[C@H](C)[C@@H](CN(C)S(=O)(=O)c2ccc(Cl)cc2)Oc2ccc(NC(=O)Nc3cccc4ccccc34)cc2C1=O	-77	.	-3	.	.	.	.
C[C@H](CO)N1C[C@H](C)[C@H](CN(C)C(=O)Nc2cccc3ccccc23)OCCCC[C@H](C)Oc2ccc(NC(=O)Nc3cccc4ccccc34)cc2C1=O	6	27	.	.	.	.	.
C[C@@H]1CN([C@@H](C)CO)C(=O)c2cc(NC(=O)NC3CCCCC3)ccc2O[C@@H](C)CCCCO[C@H]1CN(C)C(=O)Nc1cccc2ccccc12	-52	53	-3	.	.	.	.
O=C(Nc1cccc(F)c1)N1CCCCN2[C@H](CO)[C@H](c3ccc(C#CC4CC4)cc3)[C@H]2C1	-51	102*	67	98*	100*	122*	104*
COc1cccc(S(=O)(=O)N[C@@H]2CC[C@H](CCn3cc(-c4ccccc4OC)nn3)O[C@H]2CO)c1	-23	-6	-2	.	.	.	.
CCCC#Cc1ccc2c(c1)O[C@@H](CN(C)C(=O)C1CCC1)[C@@H](C)CN([C@@H](C)CO)S2(=O)=O	-29	105*	-1	110*	42	-22	-37
COc1ccc(NC(=O)Nc2ccc3c(c2)C(=O)N([C@H](C)CO)C[C@H](C)[C@@H](CN(C)Cc2ccc4c(c2)OCO4)OCCCC[C@H](C)O3)cc1	-62	?	17	105*	57	23	30
C[C@H]1CN([C@@H](C)CO)C(=O)c2cc(N(C)C)ccc2O[C@@H]1CN(C)Cc1ccc(C(=O)Nc2ccccc2N)cc1	-70	41	-4	.	.	.	.
COCC#Cc1ccc2c(c1)O[C@H](CN(C)S(=O)(=O)c1ccc(F)cc1)[C@H](C)CN([C@H](C)CO)S2(=O)=O	-48	68	-2	.	.	.	.
C[C@@H]1CN([C@H](C)CO)C(=O)Cc2cc(NC(=O)c3ccncc3)ccc2O[C@H]1CN(C)Cc1ccc(C(F)(F)F)cc1	4	106*	-12	104*	45	24	63*
SMILES	Pf Dd2 growth	T cruzi growth-1	C diff growth	T cruzi growth-2	T cruzi growth-3	3T3 cytotox	NIH3T3 tox 2
C[C@H]1CN([C@@H](C)CO)C(=O)c2cc(NS(C)(=O)=O)ccc2O[C@H]1CN(C)CC1CC1	50	-23	5	.	.	.	.
O=C(C1CCOCC1)N1CC[C@@H]2[C@H](CO)Nc3ccc(-c4ccc(F)cc4)cc3[C@@H]21	14	?	13	110*	64	-12	12
CN1C(=O)c2cc(NC(=O)c3cnccn3)ccc2OC[C@@H]2O[C@H](CC(=O)N[C@@H]3CCN(Cc4ccccc4)C3)CC[C@H]21	-11	85	-2	.	.	.	.
CS(=O)(=O)N1[C@H](C#N)[C@H](c2ccc(C#Cc3cccc(F)c3)cc2)[C@H]1CO	-30	?	-7	?	83	0	32*
CC(C)NC(=O)N1CCCCN2[C@H](CO)[C@@H](c3ccc(C#C[C@H](C)O)cc3)[C@@H]2C1	-78	106*	0	47	25	11	25
CO[C@H]1CN(C)C(=O)c2ccc(NS(=O)(=O)c3ccccc3C)cc2OC[C@H](C)N(C)C[C@H]1C	-9	24	.	.	.	.	.
CCCNC(=O)N1CC2(C1)[C@@H](c1ccccc1)[C@H](CO)N2CC1CCOCC1	29	.	-1	.	.	.	.
CC(C)C#Cc1ccc2c(c1)O[C@H](CN(C)CC1CCOCC1)[C@@H](C)CN([C@@H](C)CO)S2(=O)=O	-66	102*	-2	98*	93	18	105*
Cc1cc(C(=O)Nc2ccc3c(c2)C(=O)N(C)[C@@H]2CC[C@H](CC(=O)NCc4ccc(-c5ccccc5)cc4)O[C@H]2CO3)no1	.	85	-19	.	.	.	.
